According to PubChem BioAssay (NCATS):
“And” between values parts separate entries of the source, which are not always exact repeats. Equal entries are not always repeated. Results filed as inconclusive are left out. Where a structure was tested more than once in an assay, its records may differ in their call. The source made the active and inactive calls. The call rests on the fitted dose curve; in most records, active means well fitted inhibition curve with a large enough effect; inconclusive means small, poorly fitted or top-dose-only effect; inactive means flat fitted curve, though single readings scatter.

system: SC27B; assay: qHTS profiling for inhibitors of Plasmodium falciparum proliferation (AID 504749);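 further: 0% = DMSO vehicle and full inhibition = artemisinin control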; settings: P. falciparum in erythrocytes, SYBR Green DNA, 72 h; series mostly up to 28.7 µM
Method in brief: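 P. falciparum-infected erythrocytes (0.3% parasitemia, 2.5% hematocrit final) were exposed to compounds for 72 h at 37 C in 5% CO2, then lysed with SYBR Green buffer overnight at room temperature; parasite DNA fluorescence was normalized to artemisinin and DMSO controls.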
Further: nearly all actives have a fitted effect of over 60% in size.

Structure (SMILES) | Potency
C=CCN1C[C@H](C)N([C@H](c2ccc(C(=O)N(CC)CC)cc2)c2cccc(OC)c2)C[C@H]1C | inactive
CN1C(=O)CCS(=O)(=O)C1c1ccc(Cl)cc1 (configuration not stated) | inactive
CCOC(=O)CC(SP(=S)(OC)OC)C(=O)OCC (configuration not stated) | inactive

system: CRL-7250; assay: Cytotoxic Profiling of Annotated Libraries Using Quantitative High-Throughput Screening (AID 1296008); settings: Five cell lines viability, CellTiter-Glo ATP luminescence, 48-72 h; max response: hits give low values; further: potency means the concentration at half of the fitted maximal effect; on max response: on the % scale 0 is the no-effect control and ±100 the full control effect
Method in brief: (§1)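 Compounds were pin-transferred onto cells and incubated 48 or 72 hr at 37 degree Celsius, 95% humidity. CellTiter-Glo was added, plates sat 10 min at room temperature, then ATP-coupled luminescence was imaged as the viability read-out.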

Structure (SMILES) | max response | outcome | Potency
COc1cc(CCN)cc(OC)c1OC | -14.6% (inactive) | – | –
CC(C)(N)Cc1ccccc1Cl | – | inactive | –
C#C[C@]1(O)CC[C@H]2[C@@H]3CCC4=CC(=O)CC[C@]4(C)[C@H]3CC[C@@]21C | -4.49% (inactive) | – | –
C#CC(O)(C=CCl)CC (configuration not stated) | -0.331% (inactive) | – | –
ClCCN1CCCC1 | -0.393% (inactive) | – | –
C=CCN1C[C@H](C)N([C@H](c2ccc(C(=O)N(CC)CC)cc2)c2cccc(OC)c2)C[C@H]1C | 0.0318% (inactive) | inactive | –
COc1ccc2c3c1O[C@H]1[C@H](O)CC[C@H]4[C@@H](C2)N(C)CC[C@@]341 | – | inactive | –
CC(=O)OCC1=C(C(=O)O)N2C(=O)[C@@H](N)[C@H]2SC1 | -3.91% (inactive) | inactive | –
O=C(O)c1ccc(=O)[nH]c1 | – | inactive | –
COc1cccc2c1C(=O)c1c(O)c3c(c(O)c1C2=O)C[C@@](O)(C(=O)CO)CC3OC1CC(N2CCOC(OC)C2)C(O)C(C)O1 (some centres not stated) | – | – | 16.8 nM (active)
CN1C(=O)CCS(=O)(=O)C1c1ccc(Cl)cc1 (configuration not stated) | -0.906% (inactive) and -1.81% (inactive) | – | –
COP(=S)(OC)Oc1cc(Cl)c(Cl)cc1Cl | -8.37% (inactive) | – | –
COC(=O)C(Cl)C(=O)OC | -1.36% (inactive) | – | –
NC1=NC(=O)C(c2ccccc2)O1 (configuration not stated) | -3.81% (inactive) | – | –
C[C@]12CC[C@@H]3c4ccc(OC(=O)N(CCCl)CCCl)cc4CC[C@H]3[C@@H]1CC[C@@H]2OP(=O)(O)O | – | inactive | 10500 nM (active)
COC(=O)[C@@H](N)CCCN/C(N)=N/[N+](=O)[O-] | – | inactive | –

Structure (SMILES) | max response | outcome | Potency
O=C(O)/C=C\C(=O)O | -1.31% (inactive) | – | –
C[C@H]1[C@@H]2Cc3ccc(O)cc3[C@@]1(C)CCN2C | -7.45% (inactive) | – | –
CC[N+]1(CC)CCC(OC(=O)C(O)(c2ccccc2)c2ccccc2)C1 (configuration not stated) | -3.85% (inactive) | – | –
CCC(CC)(CNC(=O)CCCO)c1cccc(OC)c1 | 0.244% (inactive) | – | –
CN1CC[C@]23c4c5ccc(O)c4O[C@H]2[C@@H](O)CC[C@H]3[C@H]1C5 | – | inactive | –
O=[N+]([O-])O[C@H]1CO[C@H]2[C@@H]1OC[C@H]2O[N+](=O)[O-] | -11.3% (inactive) | – | –
O=c1c(C2CC(c3ccc(-c4ccc(Br)cc4)cc3)Cc3ccccc32)c(O)sc2ccccc12 (configuration not stated) | 0.288% (inactive) | – | –
COc1cccc([C@@]2(O)CCCC[C@@H]2CN(C)C)c1 | – | inactive | –
CCc1cc2c(s1)-n1c(C)nnc1CN=C2c1ccccc1Cl | – | inactive | –
CCOC(=O)CC(SP(=S)(OC)OC)C(=O)OCC (configuration not stated) | -3.52% (inactive) | inactive | –
CC(=O)C1CCOC1=O (configuration not stated) | – | inactive | –
CCN[C@@H](C)Cc1cccc(C(F)(F)F)c1 | -0.0811% (inactive) | – | –
CCCCCN(C)CCC(O)(P(=O)(O)O)P(=O)(O)O | -0.0055% (inactive) | – | –
CC(NC(C)(C)C)C(=O)c1cccc(Cl)c1 (configuration not stated) | -10.7% (inactive) | inactive | –
C[C@H](N)C(=O)c1ccccc1 | -38.6% (inactive) | – | –
CC(C)N(CCC(C(N)=O)(c1ccccc1)c1ccccn1)C(C)C (configuration not stated) | -4.51% (inactive) | inactive | –

system: HEK293; assay: as above; settings: Five cell lines viability, CellTiter-Glo ATP luminescence, 48-72 h; max response: hits give low values
Method in brief: as §1

Structure (SMILES) | max response | outcome | Potency
COc1cc(CCN)cc(OC)c1OC | -9.62% (inactive) | – | –
CC(C)(N)Cc1ccccc1Cl | – | inactive | –
C#C[C@]1(O)CC[C@H]2[C@@H]3CCC4=CC(=O)CC[C@]4(C)[C@H]3CC[C@@]21C | 2.42% (inactive) | – | –
C#CC(O)(C=CCl)CC (configuration not stated) | -13.2% (inactive) | – | –
ClCCN1CCCC1 | – | inactive | –
COc1ccc2c3c1O[C@H]1[C@H](O)CC[C@H]4[C@@H](C2)N(C)CC[C@@]341 | -4.59% (inactive) | – | –
CC(=O)OCC1=C(C(=O)O)N2C(=O)[C@@H](N)[C@H]2SC1 | 0.778% (inactive) and -3.29% (inactive) | – | –
O=C(O)c1ccc(=O)[nH]c1 | -0.0722% (inactive) | – | –
COc1cccc2c1C(=O)c1c(O)c3c(c(O)c1C2=O)C[C@@](O)(C(=O)CO)CC3OC1CC(N2CCOC(OC)C2)C(O)C(C)O1 (some centres not stated) | – | – | 11.9 nM (active)
CN1C(=O)CCS(=O)(=O)C1c1ccc(Cl)cc1 (configuration not stated) | -9.62% (inactive) | inactive | –
COP(=S)(OC)Oc1cc(Cl)c(Cl)cc1Cl | 1.74% (inactive) | – | –
NC1=NC(=O)C(c2ccccc2)O1 (configuration not stated) | 2.82% (inactive) | – | –
COC(=O)[C@@H](N)CCCN/C(N)=N/[N+](=O)[O-] | – | inactive | –
O=C(O)/C=C\C(=O)O | -3.36% (inactive) | – | –
C[C@H]1[C@@H]2Cc3ccc(O)cc3[C@@]1(C)CCN2C | -19.5% (inactive) | – | –
CC[N+]1(CC)CCC(OC(=O)C(O)(c2ccccc2)c2ccccc2)C1 (configuration not stated) | 3.52% (inactive) | – | –
CCC(CC)(CNC(=O)CCCO)c1cccc(OC)c1 | -5.56% (inactive) | – | –
CN1CC[C@]23c4c5ccc(O)c4O[C@H]2[C@@H](O)CC[C@H]3[C@H]1C5 | -12.9% (inactive) | – | –
COc1cccc([C@@]2(O)CCCC[C@@H]2CN(C)C)c1 | -4.04% (inactive) | – | –
CCc1cc2c(s1)-n1c(C)nnc1CN=C2c1ccccc1Cl | -15.5% (inactive) | – | –
CC(=O)C1CCOC1=O (configuration not stated) | – | inactive | –
CCN[C@@H](C)Cc1cccc(C(F)(F)F)c1 | 3.69% (inactive) | – | –
CCCCCN(C)CCC(O)(P(=O)(O)O)P(=O)(O)O | -18.4% (inactive) | – | –
C[C@H](N)C(=O)c1ccccc1 | -0.637% (inactive) | – | –
CC(C)N(CCC(C(N)=O)(c1ccccc1)c1ccccn1)C(C)C (configuration not stated) | -72.3% (inactive) | – | –
